According to PubChem BioAssay AID1159580 (chemical genetic matrix, 2015):
“And” between values parts separate entries of the source, which are not always exact repeats. Equal entries are not always repeated. Hit rate of the full screen: of about 5,500 compounds, about 2,000 (36%) were called active. Roughly 18% stayed inconclusive and do not appear here. No stated cut-off is given here; in the data, active means normalized growth mostly below about 0.91 (no sharp cut-off); inconclusive means no clear call, values can overlap the other calls; inactive means mostly above about 0.92. The list shows a part of the results.

Assay: chemical genetic growth profiling, strain panel (AID 1159580);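 further: tested at 20 µM; growth read once vehicle control cultures reached saturation at 30 °C; 1 = growth at the plate median or of vehicle wells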
Details: growth OD

Measured: normalized growth

NCCSSCCN
inactive: S. cerevisiae deletion strains, locus YKL009W, strain mrt4, stronger effect = lower value 1.03 | S. cerevisiae deletion strains, locus YKL068W, stronger effect = lower value 1.01 | S. cerevisiae deletion strains, locus YKL085W, strain MDH1 (second series), stronger effect = lower value 1.01 | S. cerevisiae deletion strains, locus YKL085W, strain MDH1, stronger effect = lower value 1.01 | S. cerevisiae deletion strains, locus YKL160W, strain elf1, stronger effect = lower value 0.995 | S. cerevisiae deletion strains, locus YKL190W, strain CNB1, stronger effect = lower value 1.01 | S. cerevisiae deletion strains, locus YKR001C, strain vps1, stronger effect = lower value 1.02 | S. cerevisiae deletion strains, locus YKR026C, strain gcn3, stronger effect = lower value 0.993 | S. cerevisiae deletion strains, locus YKR091W, strain srl3, stronger effect = lower value 0.993 | S. cerevisiae deletion strains, locus YLL001W, strain dnm1, stronger effect = lower value 0.978 | S. cerevisiae deletion strains, locus YLL026W, stronger effect = lower value 0.989 | S. cerevisiae deletion strains, locus YLL041C, strain sdh2, stronger effect = lower value 0.997 | S. cerevisiae deletion strains, locus YLR027C, strain aat2, stronger effect = lower value 0.99 | S. cerevisiae deletion strains, locus YLR039C, strain RIC1, stronger effect = lower value 1.02 | S. cerevisiae deletion strains, locus YLR058C, strain SHM2, stronger effect = lower value 1.01 | S. cerevisiae deletion strains, locus YLR102C, strain apc9, stronger effect = lower value 0.994 | S. cerevisiae deletion strains, locus YLR113W, strain HOG1, stronger effect = lower value 1.05 | S. cerevisiae deletion strains, locus YLR221C, strain rsa3, stronger effect = lower value 0.998 | S. cerevisiae deletion strains, locus YLR258W, strain gsy2, stronger effect = lower value 0.996 | S. cerevisiae deletion strains, locus YLR262C, strain YPT6 (second series), stronger effect = lower value 0.994 | S. cerevisiae deletion strains, locus YLR262C, strain YPT6, stronger effect = lower value 1.02 | S. cerevisiae deletion strains, locus YLR268W, strain sec22, stronger effect = lower value 1.05 | S. cerevisiae deletion strains, locus YLR320W, strain mms22, stronger effect = lower value 1 | S. cerevisiae deletion strains, locus YLR330W, strain CHS5, stronger effect = lower value 1.01 | S. cerevisiae deletion strains, locus YLR342W, strain FKS1 (second series), stronger effect = lower value 1 | S. cerevisiae deletion strains, locus YLR342W, strain FKS1, stronger effect = lower value 0.983 | S. cerevisiae deletion strains, locus YLR357W, strain rsc2, stronger effect = lower value 0.979 | S. cerevisiae deletion strains, locus YLR370C, strain arc18, stronger effect = lower value 0.993 | S. cerevisiae deletion strains, locus YLR371W, strain rom2, stronger effect = lower value 1.01 | S. cerevisiae deletion strains, locus YLR384C, strain iki3, stronger effect = lower value 0.987 | S. cerevisiae deletion strains, locus YLR418C, strain cdc73, stronger effect = lower value 0.999 | S. cerevisiae deletion strains, locus YML016C, strain PPZ1, stronger effect = lower value 1 | S. cerevisiae deletion strains, locus YML032C, strain rad52, stronger effect = lower value 1.03 | S. cerevisiae deletion strains, locus YML120C, strain ndi1, stronger effect = lower value 0.995 | S. cerevisiae deletion strains, locus YML124C, strain tub3, stronger effect = lower value 1 | S. cerevisiae deletion strains, locus YMR058W, strain fet3, stronger effect = lower value 1 | S. cerevisiae deletion strains, locus YMR078C, strain ctf18, stronger effect = lower value 1.01 | S. cerevisiae deletion strains, locus YMR125W, strain sto1, stronger effect = lower value 1 | S. cerevisiae deletion strains, locus YMR129W, stronger effect = lower value 1 | S. cerevisiae deletion strains, locus YMR205C, strain PFK2, stronger effect = lower value 0.992 | S. cerevisiae deletion strains, locus YMR223W, strain ubp8, stronger effect = lower value 0.981 | S. cerevisiae deletion strains, locus YMR231W, strain pep5, stronger effect = lower value 1 | S. cerevisiae deletion strains, locus YMR263W, strain SAP30, stronger effect = lower value 1.03 and 1 | S. cerevisiae deletion strains, locus YMR307W, strain GAS1, stronger effect = lower value 0.996 | S. cerevisiae deletion strains, locus YNL067W, strain RPL9B, stronger effect = lower value 1.03 | S. cerevisiae deletion strains, locus YNL071W, strain lat1, stronger effect = lower value 1 | S. cerevisiae deletion strains, locus YNL128W, strain TEP1, stronger effect = lower value 1.02 and 1 | S. cerevisiae deletion strains, locus YNL153C, strain GIM3, stronger effect = lower value 1.03 | S. cerevisiae deletion strains, locus YNL175C, strain NOP13, stronger effect = lower value 1 | S. cerevisiae deletion strains, locus YNL183C, strain NPR1, stronger effect = lower value 1 | S. cerevisiae deletion strains, locus YNL197C, strain WHI3, stronger effect = lower value 1.02 | S. cerevisiae deletion strains, locus YNL209W, strain ssb2, stronger effect = lower value 1 | S. cerevisiae deletion strains, locus YNL224C, strain SQS1, stronger effect = lower value 1 | S. cerevisiae deletion strains, locus YNL233W, strain BNI4, stronger effect = lower value 1.02 | S. cerevisiae deletion strains, locus YNL248C, strain rpa49, stronger effect = lower value 0.998 | S. cerevisiae deletion strains, locus YNL250W, strain rad50, stronger effect = lower value 0.999 | S. cerevisiae deletion strains, locus YNL271C, strain bni1, stronger effect = lower value 1.01 | S. cerevisiae deletion strains, locus YNL298W, strain CLA4, stronger effect = lower value 1 | S. cerevisiae deletion strains, locus YNL307C, strain MCK1, stronger effect = lower value 1.01 | S. cerevisiae deletion strains, locus YNL322C, strain KRE1 (second series), stronger effect = lower value 0.998 | S. cerevisiae deletion strains, locus YNL322C, strain KRE1, stronger effect = lower value 1.01 and 0.988 | S. cerevisiae deletion strains, locus YNR049C, strain mso1, stronger effect = lower value 1 | S. cerevisiae deletion strains, locus YNR052C, strain pop2, stronger effect = lower value 1 | S. cerevisiae deletion strains, locus YOL006C, strain TOP1, stronger effect = lower value 1.08 | S. cerevisiae deletion strains, locus YOL012C, strain htz1 0.933 | S. cerevisiae deletion strains, locus YOL147C, strain pex11, stronger effect = lower value 1 | S. cerevisiae deletion strains, locus YOR001W, strain rrp6, stronger effect = lower value 0.989 | S. cerevisiae deletion strains, locus YOR061W, strain CKA2, stronger effect = lower value 1.01 | S. cerevisiae deletion strains, locus YOR069W, strain VPS5, stronger effect = lower value 1.01 | S. cerevisiae deletion strains, locus YOR070C, strain gyp1, stronger effect = lower value 0.999 | S. cerevisiae deletion strains, locus YOR080W, strain dia2, stronger effect = lower value 1 | S. cerevisiae deletion strains, locus YOR083W, strain WHI5 (second series), stronger effect = lower value 1.01 | S. cerevisiae deletion strains, locus YOR083W, strain WHI5, stronger effect = lower value 0.99 | S. cerevisiae deletion strains, locus YOR106W, strain vam3, stronger effect = lower value 0.985 | S. cerevisiae deletion strains, locus YOR136W, strain idh2, stronger effect = lower value 0.991 | S. cerevisiae deletion strains, locus YOR144C, strain elg1, stronger effect = lower value 1.01 | S. cerevisiae deletion strains, locus YOR184W, strain ser1, stronger effect = lower value 0.966 | S. cerevisiae deletion strains, locus YOR231W, strain MKK1, stronger effect = lower value 1.09 | S. cerevisiae deletion strains, locus YOR265W, strain rbl2, stronger effect = lower value 0.993 | S. cerevisiae deletion strains, locus YOR270C, strain vph1, stronger effect = lower value 1.02 | S. cerevisiae deletion strains, locus YOR290C, strain snf2, stronger effect = lower value 1.01 | S. cerevisiae deletion strains, locus YOR316C, strain cot1, stronger effect = lower value 1.01 | S. cerevisiae deletion strains, locus YPL051W, strain arl3, stronger effect = lower value 0.982 | S. cerevisiae deletion strains, locus YPL055C, strain LGE1, stronger effect = lower value 0.994 | S. cerevisiae deletion strains, locus YPL078C, strain atp4, stronger effect = lower value 0.998 | S. cerevisiae deletion strains, locus YPL106C, strain sse1, stronger effect = lower value 0.984 | S. cerevisiae deletion strains, locus YPL240C, strain hsp82, stronger effect = lower value 0.991 | S. cerevisiae deletion strains, locus YPL241C, strain CIN2, stronger effect = lower value 1.01 | S. cerevisiae deletion strains, locus YPL256C, strain CLN2, stronger effect = lower value 1.07 | S. cerevisiae deletion strains, locus YPR119W, strain clb2, stronger effect = lower value 1.01 | S. cerevisiae deletion strains, locus YPR141C, strain kar3, stronger effect = lower value 0.997 | S. cerevisiae deletion strains, locus YPR163C, strain tif3, stronger effect = lower value 1.01 | S. cerevisiae deletion strains, locus YPR167C, strain met16, stronger effect = lower value 1 | S. cerevisiae deletion strains, strain wtn01, stronger effect = lower value 1.03 | S. cerevisiae strains, strain wild type, stronger effect = lower value 1.01
